Screening data: PubChem BioAssay, Broad Institute
The sample as a whole holds a higher share of hits than the screen did.
PD-1 reversal: activators reversing PD-1 mediated T-cell inhibition; primary human CD4 T cells, PD-L1 beads, CellTiter-Glo 96 h; activation, % (test concentration not listed); 29,000 tested, under 10 active; call rule not given here;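 note: 0% = median vehicle wells and 100% = positive control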
NOMO-1 viab: STK33 inhibitor candidate reducing NOMO-1 cell viability. NOMO-1 AML viability, CellTiter-Glo luminescence, 72 h. inhibition, % (no concentration beside the values). 37,000 compounds, 7.5% hits; in the data active = inhibition above about 80%; inconclusive = no clear call, values can overlap the other calls
STK33 kin inh: human STK33 kinase inhibition; ADP-Glo luminescence, MBP substrate; 27,000 compounds, 0.44% hits; inhibition, % at 12.5 µM; Q9BYT3; AID 2322; in the data active = inhibition above about 20%; inconclusive = no clear call, values can overlap the other calls
Target sequence (Q9BYT3 whole entry, looked up): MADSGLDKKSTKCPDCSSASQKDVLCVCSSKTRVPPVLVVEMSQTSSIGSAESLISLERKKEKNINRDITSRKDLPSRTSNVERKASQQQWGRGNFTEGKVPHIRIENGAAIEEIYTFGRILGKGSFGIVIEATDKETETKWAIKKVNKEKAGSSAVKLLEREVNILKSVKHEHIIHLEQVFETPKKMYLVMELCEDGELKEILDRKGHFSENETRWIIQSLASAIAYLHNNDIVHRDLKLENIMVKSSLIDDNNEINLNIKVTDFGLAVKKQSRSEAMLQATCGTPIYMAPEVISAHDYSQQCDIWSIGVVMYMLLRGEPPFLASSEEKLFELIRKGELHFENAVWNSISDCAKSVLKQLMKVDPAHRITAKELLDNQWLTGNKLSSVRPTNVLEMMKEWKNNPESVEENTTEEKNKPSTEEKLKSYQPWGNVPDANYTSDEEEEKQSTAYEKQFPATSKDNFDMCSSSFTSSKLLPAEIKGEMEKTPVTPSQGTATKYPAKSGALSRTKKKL
* = called active by the depositor; ? = inconclusive; nt = not tested or not shown.

SMILES	PD-1 reversal	NOMO-1 viab	STK33 kin inh
C[C@H]1CN([C@@H](C)CO)C(=O)c2cc(NC(=O)Cc3cn(C)c4ccccc34)ccc2O[C@@H]1CN(C)Cc1ccc2c(c1)OCO2	nt	98.5*	nt
C[C@H]1CN([C@@H](C)CO)C(=O)c2cc(NC(=O)Nc3ccc(F)cc3)ccc2O[C@@H]1CN(C)Cc1ccc(C(F)(F)F)cc1	0.6	14.0	nt
COc1ccc(-c2oc3c(OC)c(OC)c(OC)c(O)c3c(=O)c2OC)cc1OC	-4.2	107.3*	6.5
CCC(Sc1nnnn1-c1ccccc1)C(=O)Nc1sc2c(c1C#N)CCCC2 (stereo unspecified)	-0.5	3.8	nt
C[C@@H]1CN([C@H](C)CO)C(=O)c2cc(NS(=O)(=O)c3ccc(Cl)cc3)ccc2O[C@@H]1CN(C)Cc1ccc(Cl)c(Cl)c1	nt	89.9*	nt
CCn1c(SCC(=O)Nc2cccc(Cl)c2C)nnc1-c1ccc(Br)cc1	nt	18.7	1.3
O=C(CC(=O)c1ccc(O)cc1)OC[C@H]1O[C@@H](Oc2ccc(O)cc2)[C@H](OC(=O)c2ccc(O)cc2)[C@@H](O)[C@@H]1O	nt	nt	0.9
C[C@H]1CN([C@@H](C)CO)C(=O)c2cc(NS(=O)(=O)c3ccc(F)cc3)ccc2O[C@@H]1CN(C)Cc1ccc(Cl)c(Cl)c1	-2.1	110.1*	nt
C[C@@H]1CN([C@@H](C)CO)C(=O)c2cccc(NC(=O)c3ccc(-c4nccs4)cc3)c2O[C@H]1CN(C)CC1CCCCC1	-3.3	109.3*	nt
Cc1ccc(NC(=O)C23CC4CC(CC(C4)C2)C3)cc1	-0.1	21.9	nt
Cc1ccc(-n2c(C)nnc2SCC(=O)Nc2cc(Cl)ccc2C)cc1	-6.7	17.0	-0.9
COc1ccc(C#Cc2ccc3c(c2)[C@]2(C(=O)N3)[C@H](C(=O)NC[C@H](O)c3ccccc3)[C@H]3C(=O)O[C@H](c4ccccc4)[C@H](c4ccccc4)N3[C@@H]2c2ccc(OCCO)cc2)cc1	nt	nt	15.6
CC(C)NC(=O)Nc1cccc2c1O[C@H](CN(C)C(=O)Nc1ccc(C(F)(F)F)cc1)[C@H](C)CN([C@@H](C)CO)C2=O	-0.6	34.0	nt
COC(=O)CSc1nc(N(C)C)nc(N(C)C)n1	0.9	30.6	-6.0
COc1cccc(OCC(=O)Nc2ccc(OC)c(NC(=O)c3ccco3)c2)c1	nt	23.8	-0.8
Cc1noc(C)c1NC(=O)Nc1ccc2c(c1)C(=O)N([C@H](C)CO)C[C@H](C)[C@H](CN(C)Cc1ccc(C(=O)Nc3ccccc3N)cc1)O2	0.1	37.0	nt
C[C@@H]1CN([C@H](C)CO)C(=O)c2cccc(NC(=O)CCCCCC(=O)Nc3ccccc3N)c2O[C@@H]1CN(C)C(=O)Nc1ccc(F)cc1	-0.5	30.1	nt
N=c1ncn(CC(O)CO)c2nc(Br)[nH]c12 (stereo unspecified)	0.4	-5.3	nt
COc1ccc(S(=O)(=O)N(C)CC(=O)Nc2cc(Cl)c(Cl)cc2Cl)cc1Cl	0.7	28.0	-1.9
Cc1nc(-c2ccccc2)sc1C(=O)C1C(=O)C(=O)N(CCN2CCOCC2)C1c1ccccc1F (stereo unspecified)	nt	13.7	-2.9
Cc1cc(C)c(C)c(Cn2c(CCCO)nc3ccccc32)c1C	-5.3	71.0	0.6
COc1ccc(C(=O)NC(CC(=O)O)c2ccc(Cl)cc2)cc1 (stereo unspecified)	1.9	-8.1	-1.7
C[C@@H]1CN([C@H](C)CO)C(=O)c2cc(NC(=O)Nc3ccc(F)cc3)ccc2O[C@H]1CN(C)C(=O)Nc1ccc(C(F)(F)F)cc1	-3.1	78.1	nt
COc1ccc(CN(C)C[C@H]2Oc3c(NC(=O)Nc4ccc(F)cc4)cccc3C(=O)N([C@@H](C)CO)C[C@H]2C)cc1	2.2	29.4	nt
O=S(=O)(N[C@@H]1CCCN(Cc2cccc(OCCO)c2)C1)c1ccccc1	nt	nt	-10.0
SMILES	PD-1 reversal	NOMO-1 viab	STK33 kin inh
N#CC1=C(N)Nc2c(c(=O)oc3ccccc23)C1c1ccc(Br)cc1 (stereo unspecified)	-4.2	34.5	nt
C[C@@H]1CN([C@H](C)CO)C(=O)Cc2cc(NC(=O)Nc3ccc(F)cc3)ccc2O[C@@H]1CN(C)Cc1ccc(C(=O)Nc2ccccc2N)cc1	-1.2	97.3*	nt
CC(C)NC(=O)Nc1ccc2c(c1)CC(=O)N([C@@H](C)CO)C[C@@H](C)[C@@H](CN(C)Cc1ccc(C(=O)Nc3ccccc3N)cc1)O2	-3.8	107.3*	nt
COc1ccc(-c2nn(-c3ccccc3)cc2C(=O)NCC(=O)c2ccccc2)cc1OC	nt	5.3	0.1
CC(C)NC(=O)N(C)C[C@@H]1Oc2c(NC(=O)Nc3ccc(C(F)(F)F)cc3)cccc2C(=O)N([C@@H](C)CO)C[C@@H]1C	-0.8	66.8	nt
CC1CCC(C(C)C)C(=O)/C1=C/c1ccc(N(C)C)cc1 (stereo unspecified)	-0.5	62.9	nt
FC(F)(F)c1cc(-c2cn3ccccc3n2)cc(C(F)(F)F)c1	-1.2	16.2	nt
Cc1ccc(S(=O)(=O)c2c(C)nn(C(C)(C)C)c2OC(=O)c2ccccc2Br)cc1	-2.3	105.1*	1.6
C[C@H]1CN([C@@H](C)CO)C(=O)c2cc(NS(=O)(=O)c3ccc(F)cc3)ccc2O[C@H]1CN(C)Cc1ccc2c(c1)OCO2	-0.7	93.4*	-1.4
Cc1cccc(NC(=S)N2CCCCC2C)c1 (stereo unspecified)	-3.3	23.1	-5.7
CC[n+]1c(C=C2C=C(C)CC(C)C2)sc2ccccc21 (stereo unspecified)	-1.4	126.2*	nt
CC1(C)ONC(=O)N(c2ccccc2)C1=O	0.2	9.0	nt
Cc1ccc(-c2nnc(SCC(=O)Nc3ccccc3F)n2C)cc1	0.8	2.3	-0.7
